Experimental data: PubChem BioAssay (NCATS)
Where “and” joins values, the source holds several entries; their conditions need not be identical. Equal entries are not always repeated. Records with an inconclusive call do not appear. Unmarked numbers belong to inactive results. Calls of active or inactive are those of the source. The call rests on the fitted dose curve; in most records, active means well fitted cell-killing curve with a large enough effect; inconclusive means small, poorly fitted or top-dose-only effect; inactive means flat fitted curve, though single readings scatter.

Experiment: Cellular viability qHTS for adrenocortical cancer (ACC) cell line SW-13 (AID 1963989); further: nearly all actives have a fitted effect of over 65% in size;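 on activity (max response): cells grown in serum-free medium with ITS supplement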
Settings: SW-13 ACC cells viability, CellTiter-Glo, 48 h; activity (max response): hits give low values
Source text: PI: Naris Nilubol, MD Surgical Oncology Program, National Cancer Institute (NCI) National Institute of Health (NIH), Bethesda, Maryland Adrenocortical cancer (ACC) is a rare malignancy with poor survival outcomes and few treatment options. Currently, mitotane is the only FDA-approved therapy for ACC. Although adjuvant radiation therapy is rarely utilized, it has the potential to improve survival in select cases. Through a quantitative high-throughput drug screen (qHTS), we identified auranofin (AF), a thioredoxin reductase (TXNRD) inhibitor, as a promising candidate drug. This study aims to evaluate whether AF can enhance the efficacy of radiation therapy in the treatment of ACC. Two human ACC cell lines, SW-13 and NCI-H295R, were screened using the National Center for Advancing Translational Sciences (NCATS) Pharmaceutical Collection (NPC) and the Mechanism Interrogation PlatE (MIPE) library (~4,991 compounds). CellTiter-Glo (Cat # G7570, Promega, Madison, WI) was utilized to measure cell viability. Described herein are the results of the corresponding viability assay.
PROTOCOL TABLE (as described by Inglese J, Shamu CE and Guy RK. 2007) SEQUENCE No. (e.g., 1, 2, 3, etc.); […] (e.g., Cells, Incubation, Reagent, etc.); VALUE; DESCRIPTION. 1; Cells; 5 uL; white, solid-bottom, 1536-well tissue-culture treated plates. 2; Time; overnight culture at 37C with 5% CO2. 3; Compounds and control; 23 nL; Kalypsis pin tool (Wako USA) equipped with a 1536-well pin head to transfer to the assay plates. 4; Time; 48 hours; 37C with 5% CO2. 5; Reagent; 4 uL; CellTiter-Glo luminescent substrate mix. 6; Time; 20 min at room temperature. 7; Detection; Luminescence; ViewLux plate reader NOTES (numbers refer to Sequence numbers above) 1. SW13 cells were harvested from a T175 flask and resuspended in ITS-supplemented DMEM serum-free medium at a concentration of 300 000 cells/mL. Then 5 uL of resuspended cells were dispensed into each well of white, solid-bottom, 1536-well tissue-culture-treated plates using a multidrop combi dispenser. The plates were covered with stainless steel gasket lids. 2-3. The plates were cultured overnight at 37C with 5% CO2. Twenty-three nL of compounds (eight selected concentrations from the NPC / MIPE) or positive control (10 mM stock of bortezomib) in DMSO was transferred to each well of the assay plate using a pin tool (Kalypsys, San Diego, CA, USA). The final concentration of the compounds in the 5 uL assay volume ranged from 0.5 nM to 46 uM. 4-6. After 48 hours of incubation at 37C and 5% CO2, 4 uL of CellTilter-Glo luminescent substrate mix (Promega, Madison, WI, USA) was added to each well. Then the plates were incubated for 20 minutes at room temperature. 7. After incubation, luminescence was measured using a ViewLux plate reader (PerkinElmer, Waltham, MA, USA) with a clear filter was used to measure the number of metabolically competent cells. To determine compound activity in the qHTS assay, the titration-response data for each sample was plotted and modeled by a four-parameter logistic fit yielding IC50 and efficacy (maximal response) values. […] REFERENCES: Inglese J, Shamu CE and Guy RK, Reporting data from high throughput screening of small molecule libraries, Nature Chemical Biology, 2007, 3(8): 438-441. doi.org/10.1038/nchembio0807-438.
On the % scale 0 is the no-effect control and ±100 the full control effect.

In order of falling activity (max response):
1. CC(C)Cc1ccc(C(C)C(=O)OCc2ccccn2)cc1 (stereo not given)  14%
2. O=C1c2cccc(O)c2C(=O)c2c(O)cc(CO)cc21  13.5%
3. O=C(O)Cc1ccc2c(c1)C(=O)c1ccccc1CO2  11.3%
4. CCS(=O)(=O)c1ccc(OC)c(C(=O)OC)c1  10.8%
5. NC(=O)NC1NC(=O)NC1=O (stereo not given)  10.7%
6. CC1CC(OC(=O)c2ccccc2O)CC(C)(C)C1 (stereo not given)  10.4%
7. Nc1nc(-c2nn(Cc3ccccc3F)c3ncccc23)nc(N)c1N1CCOCC1  8.84%
8. CC(=O)N(CC(O)CO)c1c(I)c(C(=O)NCCO)c(I)c(C(=O)NCC(O)CO)c1I (stereo not given)  7.39%
9. Nc1[nH]c(=O)ncc1F  6.88%
10. O=C1CC2(CCCC2)CC(=O)N1CCNCC1COc2ccccc2O1 (stereo not given)  6.61%
11. COc1ccc(Nc2nccc(NCCO)n2)cc1  5.92%
12. CC1=C(C(=O)Nc2cc3cn[nH]c3cc2F)C(c2ccc(C(F)(F)F)cc2)CC(=O)N1 (stereo not given)  5.03%
13. CCOC(=O)c1cc(=O)c2c(OCC(COc3cccc4oc(C(=O)OCC)cc(=O)c34)OC(=O)[C@@H](N)CCCCN)cccc2o1  4.59%
14. Cc1nc(N)sc1-c1ccnc(Nc2ccc(N3CCOCC3)cc2)n1  4.45%
15. NC[C@H]1O[C@H](O[C@H]2[C@H](O)[C@@H](O[C@H]3O[C@H](CO)[C@@H](O)[C@H](N)[C@H]3O)[C@H](N)C[C@@H]2N)[C@H](N)C[C@@H]1O  4.38%
16. CCN(CC)C(=O)/C(C#N)=C/c1cc(O)c(O)c([N+](=O)[O-])c1  3.46%
17. O=C(NNc1ccccc1)c1ccncc1  1.69%
18. C[C@@H](N)C(=O)O  1.67%
19. NC(=O)COCCN1CCN(C(c2ccccc2)c2ccc(Cl)cc2)CC1 (stereo not given)  0.82%
20. CCN(Cc1ccncc1)C(=O)C(CO)c1ccccc1 (stereo not given)  -0.134%
21. CCOC(=O)[C@H](CCc1ccccc1)N[C@H]1CCc2ccccc2N(CC(=O)O)C1=O  -3.37%
22. C[Se]CCC(N)C(=O)O (stereo not given)  -4.29%
23. COc1ccc(Cl)cc1C(=O)NCCc1ccc(S(=O)(=O)NC(=O)NC2CCCCC2)cc1  -4.38%
24. CCCCC(CC)COC(=O)c1ccc(N(C)C)cc1 (stereo not given)  -4.79%
25. CC(=O)Oc1ccc(C2(c3ccc(OC(C)=O)cc3)C(=O)Nc3ccccc32)cc1  -6.19%
26. CCOC(=O)Nc1ccc(NCc2ccc(F)cc2)nc1N  -9.42%
27. O=c1c(O)c(-c2ccc(O)cc2)oc2cc(O)cc(O)c12  -9.76%
28. Nc1ccc(C(=O)NCC(=O)O)cc1  -9.96%
29. COc1ncc(Nc2ncc(C(C)N3CCN(S(C)(=O)=O)CC3)cc2-c2nc(C)nc(N)n2)cc1F (stereo not given)  -11.9%
30. COC(=O)C[C@](O)(CCCC(C)(C)O)C(=O)O[C@@H]1C(OC)=C[C@]23CCCN2CCc2cc4c(cc2[C@H]13)OCO4  -15.2%
31. CC1(C)OCCn2c1nc1c(N3CCOCC3)nc(-c3cnc(N)nc3)nc12  -17.2%

For `Cn1cnc2c(F)c(Nc3ccc(Br)cc3F)c(C(=O)NOCCO)cc21`, the Potency was 17.8 µM (active).
With `CCCCc1nc2cc(/C=C/C(=O)NO)ccc2n1CCN(CC)CC` the Potency was 2 µM (active).
For `CCCCNc1ncc2c(-c3ccc(CN4CCN(C)CC4)cc3)cn(C3CCC(O)CC3)c2n1` (stereo not given), the Potency was 11.2 µM (active).
In the case of `COc1ncc(-c2ccc3nccc(-c4ccnnc4)c3c2)cc1NS(=O)(=O)c1ccc(F)cc1F`, the Potency is reported as 1.12 µM (active).

With `CC(C)[C@H](N)C(=O)OCCOCn1cnc2c(=O)[nH]c(N)nc21` the activity (max response) was -3.62% and -11.6%.
With `Nc1c2c(nc3ccccc13)CCCC2` the activity (max response) was -1.99% and -7.86%.
With `CCCCCOC(=O)Nc1nc(=O)n([C@@H]2O[C@H](C)[C@@H](O)[C@H]2O)cc1F` the activity (max response) was 14.3% and 14.2%.
For `Cc1[nH]c(=O)c(C#N)cc1-c1ccncc1`, the activity (max response) was 14.7% and 1.4% and -7.07%.
In the case of `NC(=O)c1ncn([C@@H]2O[C@H](CO)[C@@H](O)[C@H]2O)c1O`, the activity (max response) is reported as 14.2% and 14.7% and 8.98%.
